Laboratory results taken from PubChem BioAssay (Tox21).
Values joined by “and” are separate entries in the source; they are usually repeats but may differ in a detail not shown here. Equal values may be shown once. Inconclusive results are not listed. A call without a number means that no potency is given here. Some structures have more than one record in an assay (separate samples or runs), and their calls can disagree. Active and inactive are the calls of the source. Unless noted, calls come from the whole dose curve; as a rule, active = well fitted curve in the direction sought with a large enough effect in the repeat runs; inconclusive = weak or mixed curves; inactive = no such curve, though single readings can be large; an effect the other way counts as inactive or inconclusive.

How the values were obtained:
[1] = qHTS assay for small molecule agonists of the p53 signaling pathway (AID 651631; calls by dose curve; note: nearly all actives have a fitted effect of over 15% in size; note: potency is the fitted concentration of half-maximal effect)
Method in brief: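 We treat p53RE-bla HCT-116 cells with compounds for 16 h at 37 °C, add LiveBLAzer B/G FRET substrate for 2 h at room temperature, and measure fluorescence intensity.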

[2] = qHTS assay for small molecules that induce genotoxicity in human embryonic kidney cells expressing luciferase-tagged ATAD5 (AID 651632); note: nearly all actives have a fitted effect of over 15% in size; note: potency is the fitted concentration of half-maximal effect
Method in brief: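 Concentration-response screen for ATAD5 upregulation in HEK293T luciferase reporter cells; 16 hr treatment at 37C, then luminescence after 30 min with Amplite at room temperature.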

[3] = qHTS assay for small molecules that induce genotoxicity in human embryonic kidney cells expressing luciferase-tagged ATAD5 - cell viability (AID 651634; calls by dose curve; note: nearly all actives have a fitted effect of over 25% in size; note: potency is the fitted concentration of half-maximal effect)
Method in brief: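 15.5 hr compound or vehicle exposure of HEK293T cells expressing luciferase-tagged ATAD5 at 37C; live-cell protease activity is read by fluorescence after 30 min of CellTiter-Fluor.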

[4] = qHTS assay for small molecule disruptors of the mitochondrial membrane potential - cell viability (AID 720634; calls by dose curve; note: nearly all actives have a fitted effect of over 20% in size; note: potency is the fitted concentration of half-maximal effect)
Method in brief: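 In this qHTS format, HepG2 cells plated overnight were pinned with compound, incubated 1 hr, and assayed for ATP luminescence with CellTiter-Glo after m-MPI dye addition.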

[5] = qHTS assay to test for compound auto fluorescence at 590 nm (red) in HepG2 cells (AID 720674)
Method in brief: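 Intrinsic compound fluorescence in the red window (Ex/Em 540/590 nm) is measured in attached HepG2 cells exposed for 1 hr, DMSO vehicle as baseline, benchmarked to Rose Bengal sodium.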

[6] = qHTS assay to test for compound auto fluorescence at 535 nm (green) in HepG2 cells (AID 720675)
[7] = qHTS assay to test for compound auto fluorescence at 460 nm (blue) in HEK293 cells (AID 720678)
Method in brief: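 Measured: blue fluorescence (Ex 405/Em 460 nm) of compound-treated HEK293 cells, incubated overnight at 37C with 5% CO2 and scaled to triamterene equivalents.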

[8] = qHTS assay to test for compound auto fluorescence at 590 nm (red) in HEK293 cells (AID 720679)
Method in brief: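 Using HEK293 cells at 2,000 per well, the screen added 23 nL of each compound after cell attachment and incubated overnight (37C, 5% CO2). The plate reader then captured red-label fluorescence, Ex/Em 540/590nm.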

[9] = qHTS assay to test for compound auto fluorescence at 535 nm (green) in HEK293 cells (AID 720680)
[10] = qHTS assay to test for compound auto fluorescence at 460 nm (blue) in HEK293 cell free culture (AID 720681)
Method in brief: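 Test compounds were pinned into cell-free culture medium (DMEM with 10% FBS) and fluorescence was read directly at Ex/Em 405/460 nm. Signals were expressed as fluorescence equivalents of triamterene, with DMSO vehicle as control.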

[11] = qHTS assay to test for compound auto fluorescence at 535 nm (green) in HEK293 cell free culture (AID 720682)
Method in brief: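 Green-channel intensity (Ex/Em 485/535 nm) was recorded from compound-treated wells containing only DMEM with 10% FBS. Fluorescein provided the equivalency standard.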

[12] = qHTS assay to test for compound auto fluorescence at 590 nm (red) in HEK293 cell free culture (AID 720683)
Method in brief: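 Tox21 10K library compounds were pinned into cell-free DMEM with 10% FBS and fluorescence was read at excitation 540 nm. Activity is expressed as Rose Bengal sodium equivalency.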

[13] = qHTS assay to test for compound auto fluorescence at 590 nm (red) in HepG2 cell free culture (AID 720684)
Method in brief: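 Ex 540 / Em 590 nm read of compound in cell-free MEM (10% FBS). Rose Bengal sodium reference.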

[14] = qHTS assay to test for compound auto fluorescence at 460 nm (blue) in HepG2 cell free culture (AID 720685)
Method in brief: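 Cell-free plates of MEM plus 10% FBS received 23 nL compound or DMSO vehicle; blue-channel (405/460 nm) intensity scored against triamterene as reference fluorophore.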

[15] = qHTS assay to test for compound auto fluorescence at 460 nm (blue) in HepG2 cells (AID 720687)
Method in brief: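 Cells (2,000/well in MEM with 10% FBS) attached overnight at 37 C, then were exposed to compound or DMSO for 1 hr at 37 C, 5% CO2. Fluorescence read at Ex/Em 405/460 nm, expressed as triamterene-equivalent signal.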

[16] = target: Glucocorticoid receptor (Homo sapiens) (UniProt P04150); test: qHTS assay to identify small molecule agonists of the glucocorticoid receptor (GR) signaling pathway (AID 720691; active = well fitted activation curve with a large enough effect in the signal ratio in the repeat runs, not every such curve was filed as active; the % refers to the signal ratio; note: potency is the fitted concentration of half-maximal effect); conditions: GR-bla HeLa, beta-lactamase reporter ratio, 18 h; activation: at 62.4 µM (top of the series)
Method in brief: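 Measures GR pathway activation through a GRE-beta-lactamase reporter stably integrated in HeLa cells, with 18 h compound treatment at 37 C and fluorescence detection using a FRET substrate.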

[17] = target: Glucocorticoid receptor (Homo sapiens) (UniProt P04150); test: qHTS assay to identify small molecule antagonists of the glucocorticoid receptor (GR) signaling pathway (AID 720692; active = well fitted inhibition curve with a large enough effect in the signal ratio in the repeat runs, not every such curve was filed as active; the % refers to the signal ratio; note: potency is the fitted concentration of half-maximal effect)
Method in brief: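 Tox21 10K library screened in concentration-response for blockade of dexamethasone (5 nM final)-induced GRE-bla reporter activity in HeLa cells; 18 h treatment, fluorescence read.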

[18] = qHTS assay for small molecule agonists of the p53 signaling pathway - cell viability (AID 651633; calls by dose curve; note: nearly all actives have a fitted effect of over 30% in size; note: potency is the fitted concentration of half-maximal effect)
Method in brief: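 p53RE-bla cells, seeded at 4,000 per well and rested 5 h at 37 C/5% CO2, received compounds in DMSO for 16 h at 37 C. CellTiter-Glo was then added, and luminescence was read after 30 min at room temperature to gauge cytotoxicity.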

[19] = qHTS assay to test for compound auto fluorescence at 535 nm (green) in HepG2 cell free culture (AID 720686)
[20] = qHTS assay for small molecule disruptors of the mitochondrial membrane potential (AID 720635); note: potency is the fitted concentration of half-maximal effect
Method in brief: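 HepG2 cells (2,000/well) attached overnight at 37C, then took compound for 1 hr at 37C, 5% CO2. Mito-MPS dye was added for 30 min; fluorescence was read at 490/535 nm (monomers) and 540/590 nm (aggregates).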

Glucocorticoid receptor (Homo sapiens), sequence (P04150 whole entry, looked up): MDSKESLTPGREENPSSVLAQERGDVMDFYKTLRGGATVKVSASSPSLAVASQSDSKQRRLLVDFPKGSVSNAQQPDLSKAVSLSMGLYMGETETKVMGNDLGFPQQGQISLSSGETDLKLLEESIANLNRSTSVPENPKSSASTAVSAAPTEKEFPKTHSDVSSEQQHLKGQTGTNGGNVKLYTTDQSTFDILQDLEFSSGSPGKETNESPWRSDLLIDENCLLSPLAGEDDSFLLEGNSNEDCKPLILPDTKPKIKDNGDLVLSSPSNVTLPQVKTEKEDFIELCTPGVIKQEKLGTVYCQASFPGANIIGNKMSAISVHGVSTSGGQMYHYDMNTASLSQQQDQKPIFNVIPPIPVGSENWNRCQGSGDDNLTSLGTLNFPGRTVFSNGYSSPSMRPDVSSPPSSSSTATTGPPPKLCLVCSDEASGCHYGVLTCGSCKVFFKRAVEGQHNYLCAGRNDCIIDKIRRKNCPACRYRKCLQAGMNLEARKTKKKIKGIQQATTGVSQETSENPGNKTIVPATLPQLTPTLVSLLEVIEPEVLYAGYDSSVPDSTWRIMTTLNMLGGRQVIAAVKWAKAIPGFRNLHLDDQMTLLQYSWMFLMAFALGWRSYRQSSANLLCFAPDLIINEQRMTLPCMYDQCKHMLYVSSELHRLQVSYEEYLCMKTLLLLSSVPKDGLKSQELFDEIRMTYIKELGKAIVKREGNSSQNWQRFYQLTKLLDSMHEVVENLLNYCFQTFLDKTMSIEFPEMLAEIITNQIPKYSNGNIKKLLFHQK

| Structure (SMILES) | Potency [1] | Potency [2] | Potency [3] | Potency [4] | outcome [5] | Potency [6] | Potency [7] | outcome [8] | outcome [9] | Potency [10] | outcome [11] | outcome [12] | outcome [13] | Potency [14] | Potency [15] | Potency [16] | Potency [17] | Potency [18] | Potency [19] | Potency [20] |
| --- | --- | --- | --- | --- | --- | --- | --- | --- | --- | --- | --- | --- | --- | --- | --- | --- | --- | --- | --- | --- |
| CCC1COC(Cn2cncn2)(c2ccc(Cl)cc2Cl)O1 (configuration not stated) | inactive | inactive | inactive | inactive | inactive | inactive | inactive | inactive | inactive | inactive | inactive | inactive | inactive | inactive | inactive | inactive | inactive |  |  |  |
| Fc1ccc(C(OCCN2CCN(CCCc3ccccc3)CC2)c2ccc(F)cc2)cc1 |  | inactive | 29.8 µM (active) | inactive | inactive | inactive | inactive | inactive | inactive | inactive | inactive |  | inactive | inactive | inactive |  |  | 26.6 µM (active) | inactive |  |
| ClSC(Cl)(Cl)Cl |  | inactive | inactive | inactive | inactive | inactive | inactive | inactive | inactive | inactive | inactive |  | inactive | inactive | inactive |  |  | inactive | inactive | inactive |
| CC1CN1 (configuration not stated) | inactive |  |  | inactive | inactive | inactive | inactive |  | inactive | inactive | inactive | inactive | inactive | inactive | inactive |  |  | inactive | inactive | inactive |
| O=C1C[C@@H]2OCC=C3CN4CC[C@]56c7ccccc7N1[C@H]5[C@H]2[C@H]3C[C@H]46 | inactive |  | inactive | inactive | inactive | inactive | inactive | inactive | inactive | inactive | inactive | inactive | inactive |  | inactive |  |  |  | inactive | inactive |
| CN1C(=O)[C@@H](NC(=O)c2cc3ccccc3[nH]2)N=C(c2ccccc2)c2ccccc21 |  | 11.9 µM (active) | inactive | inactive | inactive | inactive | inactive |  | inactive | inactive |  | inactive | inactive | inactive | inactive |  |  | inactive | inactive | 10.6 µM (active) |
| COP(=O)(OC)Oc1ccc([N+](=O)[O-])cc1 |  | inactive | inactive | inactive | inactive | inactive | inactive | inactive | inactive | inactive | inactive | inactive | inactive | inactive | inactive |  |  | inactive | inactive |  |
| CC(C)N(C(=O)CCl)c1ccccc1 |  | inactive | 27.3 µM (active) and 38.6 µM (active) | inactive |  | inactive | inactive | inactive | inactive | inactive | inactive |  | inactive | inactive | inactive |  | 24.5 µM (active) | inactive and 30.6 µM (active) |  | inactive |
| CCN(CC)C(=S)S |  | inactive | inactive | inactive | inactive | inactive | inactive | inactive | inactive | inactive | inactive | inactive | inactive | inactive | inactive | inactive and 4.9 µM (active) | inactive | inactive |  |  |
| CCn1cc[n+](C)c1 (tested in a mixture with another compound) |  | inactive | inactive | inactive | inactive | inactive | inactive |  | inactive | inactive | inactive | inactive | inactive |  | inactive |  |  | inactive |  | inactive |
| Clc1ccc(C(c2ccc(Cl)cc2)C(Cl)Cl)cc1 |  | inactive | inactive | inactive | inactive | inactive | inactive | inactive | inactive | inactive | inactive | inactive | inactive | inactive | inactive | inactive | 24.9 µM (active) | 62.1 µM (active) and 61.1 µM (active) |  | 9.85 µM (active) and 9.69 µM (active) |
| CC(=O)[O][Pb]([c]1ccccc1)([c]1ccccc1)[c]1ccccc1 |  | inactive | 0.686 µM (active) | 30.6 µM (active) | inactive | inactive | inactive |  | inactive | inactive | inactive | inactive | inactive |  | inactive |  |  | 2.73 µM (active) | inactive | 1.09 µM (active) |
| COC(=O)C(C)N(C(=O)c1ccco1)c1c(C)cccc1C (configuration not stated) |  | inactive | inactive | inactive | inactive | inactive | inactive | inactive |  | inactive |  | inactive | inactive |  | inactive | inactive | inactive | inactive | inactive | inactive |
| CC(Cc1ccc(OCC(=O)O)cc1)NCC(O)c1csc(C(F)(F)F)n1 (configuration not stated) |  | inactive | inactive | inactive | inactive | inactive | inactive | inactive | inactive | inactive | inactive | inactive | inactive | inactive | inactive | inactive | inactive | inactive | inactive |  |
| Brc1cccc(-c2ccccc2)c1 |  | inactive | inactive | inactive | inactive | inactive | inactive | inactive | inactive | inactive | inactive | inactive | inactive | inactive | inactive |  | inactive | inactive | inactive | 0.436 µM (active) |
| BrCC(Br)(Br)Br | 7.11 µM (active) |  |  | inactive | inactive | inactive | inactive | inactive | inactive | inactive | inactive | inactive | inactive |  | inactive |  |  |  |  |  |
